Source: PubChem BioAssay
Compounds with a hit are over-represented: about 2% of the library has one in this group of screens.
ARNT TACC3 PPI = ARNT/TACC3 interaction disruption | 390,000 tested, 0.66% active | AlphaScreen His-ARNT PAS-B/GST-TACC3 binding, luminescence; TACC3 fragment carries E629A point mutation | inhibition, % at 9.99 µM;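 active means mean inhibition of replicates at least 50% and at least half of replicates each reaching 50%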;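 further: 0% = complete ARNT plus TACC3 wells and 100% = ARNT alone without TACC3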
HGIII-sPLA2 inh = Inhibits HGIII-sPLA2 liposome hydrolysis, primary screen; Q9NZ20; QFRET BODIPY PC-A2 liposome hydrolysis, fluorescence; inhibition, % at 12.2 µM; 370,000 tested, 0.56% active; AID 743126;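 active means inhibition above mean plus 3 SD of compounds lying within the high and low control bounds, cut at about 19% in these data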;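 further: 0% = median of test compound wells and 100% = no enzyme DMSO wells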
DAGLB inhibitor = blocks human DAGLB lipase activity. Q8NCG7. HEK293T DAGLB membrane lysate, EnzChek fluorogenic substrate. inhibition, % at 5.17 µM. 340,000 tested, 0.059% active; in the data active means inhibition above about 34%;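 further: 0% = enzyme with vehicle and 100% = wells lacking enzyme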
Target sequence (Q8NCG7 whole entry, looked up): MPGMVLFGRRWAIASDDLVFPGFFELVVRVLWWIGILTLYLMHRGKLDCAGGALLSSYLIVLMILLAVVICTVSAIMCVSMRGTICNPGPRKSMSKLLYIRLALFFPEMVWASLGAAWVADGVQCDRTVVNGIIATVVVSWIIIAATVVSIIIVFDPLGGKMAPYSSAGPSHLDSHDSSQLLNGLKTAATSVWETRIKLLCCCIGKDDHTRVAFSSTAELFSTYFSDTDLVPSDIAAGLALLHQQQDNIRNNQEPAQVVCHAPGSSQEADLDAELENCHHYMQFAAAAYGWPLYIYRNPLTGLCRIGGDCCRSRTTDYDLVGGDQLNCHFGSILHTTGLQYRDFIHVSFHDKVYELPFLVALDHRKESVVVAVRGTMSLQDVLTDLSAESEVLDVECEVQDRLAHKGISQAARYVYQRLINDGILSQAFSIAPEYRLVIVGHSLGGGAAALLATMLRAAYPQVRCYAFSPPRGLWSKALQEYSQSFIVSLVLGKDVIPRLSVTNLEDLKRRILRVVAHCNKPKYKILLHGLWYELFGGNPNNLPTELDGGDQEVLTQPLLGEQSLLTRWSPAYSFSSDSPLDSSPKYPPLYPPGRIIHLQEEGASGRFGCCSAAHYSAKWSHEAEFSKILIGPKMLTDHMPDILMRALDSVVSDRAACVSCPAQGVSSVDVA
Neddylation inh = cullin neddylation inhibition | P61081+Q13564 | TR-FRET cullin neddylation, biochemical | inhibition, % at 25 µM | 360,000 tested, 0.58% active | AID 651699; in the data active means inhibition above about 36%
NadD inh = NadD (S. aureus) enzyme inhibition; inhibition, % at 20 µM; purified NadD enzyme, colorimetric absorbance read-out; 360,000 tested, 0.78% active; in the data active means inhibition above about 26%
Neddyl conf = confirmation of human cullin neddylation inhibitors. TR-FRET cullin neddylation biochemical assay. calls only at 25 µM. 1,800 tested, 13% active. shares compounds with Neddylation inh; in the data active means inhibition above about 40%;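 further: neddylation substrate is the cullin 1 ring ligase complex with SKP2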
An asterisk follows results filed as active; i = inactive; nt = not tested or not shown; + = active, no number; ! = a repeat was not active.

SMILES	ARNT TACC3 PPI	HGIII-sPLA2 inh	DAGLB inhibitor	Neddylation inh	NadD inh	Neddyl conf
COc1cc2c(cc1OC)C(COc1ccc(C(C)C)cc1)NCC2 (configuration not stated)	7.2	3.2	-1.7	41.6*	-2.9	i
CCOc1ccc(C2NC(=O)c3ccccc3O2)cc1OC (configuration not stated)	-1.0	-0.2	-0.5	36.7	-2.6	nt
CC(C)NC(=O)N(C)C[C@@H]1Oc2ccc(NC(=O)Cn3cnnn3)cc2CC(=O)N([C@@H](C)CO)C[C@H]1C	1.3	nt	nt	nt	nt	nt
O=C(Cn1c(=O)oc2cccnc21)Nc1ccc(C(F)(F)F)cc1	nt	0.0	nt	40.1*	4.6	i
Oc1ccc(Br)cc1CNc1cnc2ccccc2c1	-2.0	-54.9	0.6	34.8	0.1	nt
COc1ccc(/C=N/NC(=O)c2cc(-c3ccccc3OC)nc3ccccc23)cc1COC(C)=O	nt	-6.6	1.0	38.9*	9.3	nt
CC1(C)CCC(=NNC(N)=S)CC1	21.5*	9.9	-2.0	4.9	4.1	nt
CCOC(=O)c1c(CN(CC)CC)oc2ccc(OC)cc12	-25.9	2.5	3.4	37.7*	-7.0	i
CC(C)OCCCNc1ncnc2c1[nH]c1ccccc12	1.8	-3.8	1.0	38.4*	-6.8	nt
CO[C@H](CN(C)Cc1cc(F)ccc1F)[C@H](C)CN(C(=O)Nc1ccc(F)cc1)[C@H](C)CO	-3.6	nt	nt	nt	nt	nt
COc1ccc(CNc2nc(=S)[nH]c3cc(OC)c(OC)cc23)cc1	51.2*	11.1	-0.5	-148.6	-2.0	nt
Cc1cn(-c2cccnc2)c(C)c1CNC[C@H]1O[C@@H](n2cnc3c(N)ncnc32)[C@H](O)[C@@H]1O	-3.5	7.1	-7.1	75.3*	3.2	i
CSc1nc2nccc(-c3ccc4c(c3)OCO4)n2n1	-7.2	-2.7	-0.4	47.8*	4.9	i
CO[C@H]1CN(C)C(=O)c2cc(NS(C)(=O)=O)ccc2OC[C@H](C)N(CC2CCCCC2)C[C@@H]1C	-2.7	nt	nt	nt	nt	nt
COc1ccc2c(c1)[nH]c1c(Cl)ncnc12	5.7	1.6	-0.4	40.2*	1.9	i
Cc1noc(C)c1NC(=O)Nc1ccc2c(c1)C(=O)N([C@@H](C)CO)C[C@H](C)[C@@H](CN(C)C(=O)Nc1c(C)noc1C)O2	-1.1	nt	nt	nt	nt	nt
C=CCN1Cc2ccccc2C[C@@]2(COC(c3ccc(OCCCO)cc3)=N2)C1=O	2.4	nt	nt	nt	nt	nt
C/C=C\C=C/C(=O)Nc1cccc(C2=NOC3(C2)C[C@H](C(N)=O)N(C(=O)CC)C3)c1 (some centres not stated)	-1.0	1.7	1.2	-22.4	-7.9	nt
CCOC(=O)c1[nH]c2ccc(F)cc2c1NC(=O)CN1CCN(C/C=C/c2ccccc2)CC1	5.3	-31.6	-5.2	41.6*	0.7	i
COc1cc(N)c2ncccc2c1OC	23.0	7.2	0.9	-2.1	0.8	nt
CCCNC(=O)Nc1ccc2c(c1)C(=O)N(C)C[C@H](OC)[C@H](C)CN(CCC)[C@H](C)CO2	2.2	nt	nt	nt	nt	nt
CCOCCCNc1nc(=S)[nH]c2cc(OC)c(OC)cc12	nt	9.7	-1.1	2.2	-5.3	nt
COC(=O)/C(=C\c1ccc2c(c1)c1ccccc1n2C)NC(=O)c1ccccc1	2.0	4.4	-0.5	42.3*	5.0	i
CC(=O)Nc1cccc(N/C=C(\C=O)c2nc3ccccc3o2)c1	-10.9	-1.8	-0.9	54.7*	-0.6	i
COc1ccc(/C=N/Nc2cc(C)nc3ccccc23)cc1	21.2	-7.6	-4.3	nt	-7.3	nt
SMILES	ARNT TACC3 PPI	HGIII-sPLA2 inh	DAGLB inhibitor	Neddylation inh	NadD inh	Neddyl conf
CCOc1ccc(C2NC(=O)c3ccccc3O2)cc1OCC (configuration not stated)	5.8	-3.2	-0.6	40.5*	-5.4	i
Nc1ncnc(Sc2ccc(Cl)cc2)c1[N+](=O)[O-]	48.7*	1.9	-1.9	-18.1	1.4	nt
Cc1c2n(c3ccccc13)CC/C2=N\O	-5.5	10.4	1.9	11.5	-3.6	nt
O=C(NC1CCCC1)c1cc2nc(-c3ccco3)cc(C(F)(F)F)n2n1	-4.6	10.2	-1.7	55.4*	1.4	i
CC(C)[N+]1=C2C=CC=CC=C2SC12C([N+](=O)[O-])=CC(=[N+]([O-])[O-])C=C2[N+](=O)[O-] (configuration not stated)	22.7	16.3	6.0	43.6*	5.6	i
Cc1ccc(NC(=O)CSc2nnc(-c3ccccn3)n2N)cc1F	nt	-1.7	nt	-0.2	4.0	nt
O=C(Nc1ccc(Br)cc1)c1cccc(-n2cnnn2)c1	1.5	-5.0	0.1	-0.1	-4.4	nt
CCOCCN1CCN(c2c(C)c(C)nc3cc(-c4cc(OC)cc(OC)c4)nn23)CC1	-1.0	-10.5	-4.9	44.9*	-9.4	i
CN(C)CCNc1nc(-c2ccco2)c2c(c1C#N)CC(C)(C)OC2	-3.2	-2.2	-1.9	50.7*	-7.9	+
CC(C)NC(=O)Nc1ccc2c(c1)CC(=O)N([C@H](C)CO)C[C@H](C)[C@H](CN(C)S(=O)(=O)c1ccccc1)O2	11.6	nt	nt	nt	nt	nt
O=C1c2ccc(-c3ccc(F)cc3OCc3ccccc3)cc2S(=O)(=O)c2cccc(C(=O)N3CCN(c4ncc(Br)cn4)CC3)c21	nt	-2.2	-5.7	3.5	57.5*	nt
CC(C)NC(=O)N(C)C[C@@H]1Oc2ccc(NC(=O)CCC(F)(F)F)cc2C(=O)N([C@H](C)CO)C[C@H]1C	-0.3	nt	nt	nt	nt	nt
O=C(Nn1cnnc1)c1cc(-c2ccccn2)nc2ccccc12	nt	3.1	0.8	1.7	-5.5	nt
C[C@@H]1CN([C@H](C)CO)S(=O)(=O)c2ccc(-c3cccc(C#N)c3)cc2O[C@@H]1CN(C)C(=O)C1CC1	-6.7	nt	nt	nt	nt	nt
O=C(Nc1ccccc1)Nc1nnc(/C=C/c2ccccc2Cl)s1	-5.1	-1.9	-0.3	45.4*	3.1	i
CCN(CC)CCCNC(=S)Nc1ccc(Br)cc1	-2.6	-1.3	1.5	5.2	-3.8	nt
CC(=O)N1[C@H](C(=O)NCc2ccc(F)cc2)[C@@H](CO)[C@@H]2Cn3c(cccc3=O)[C@@H]21	-1.3	nt	nt	nt	nt	nt
C[C@H]1CN([C@@H](C)CO)C(=O)c2cc(NS(=O)(=O)c3cccs3)ccc2O[C@@H]1CN(C)S(=O)(=O)c1ccc(Cl)cc1	-4.2	nt	nt	nt	nt	nt
COc1ccc(-c2ccc(C(=O)NCc3ccccc3)c3occc23)c(C)c1	nt	-12.5	nt	nt	-1.4	nt
NNc1nc(-c2ccccc2)c2ccccc2n1	24.9	1.9	-7.1	17.5	0.2	nt
CC1Cc2nc(SCC(=O)NCC3CCCO3)n(-c3ccccc3)c(=O)c2S1 (configuration not stated)	nt	-0.7	-1.1	-4.0	4.4	nt
Cc1ccc(S(=O)(=O)N(C)C[C@@H]2Oc3ccc(NC(=O)Cn4cnnn4)cc3C(=O)N([C@@H](C)CO)C[C@H]2C)cc1	+!	-7.8	-2.3	-5.5	-1.0	nt
COc1ccc(-c2ccc(C(=O)NCc3ccc(C(F)(F)F)cc3)c3occc23)c(C)c1	nt	-0.7	nt	40.1*	-15.3	i
